Test results from PubChem BioAssay (NCATS).
Inconclusive results are not listed. Activity calls are given as the source filed them. Unless noted, calls follow the shape of the dose curve; as a rule, active = well fitted cell-killing curve with a large enough effect; inconclusive = small, poorly fitted or top-dose-only effect; inactive = flat fitted curve, though single readings scatter.

Tests used:
[1] = Cell Viability - LYMP2-025 (AID 976);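 also: series mostly up to about 92 µM; plate controls were DMSO only for no effect and tetraoctylammonium bromide control for full effect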
Outline: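 Luminescent ATP readout after 24 hr treatment of a human lymphoblastoid line (LYMP2-025, 2500 cells/well, 37 C). Reagent developed 30 min at room temperature; AC50 fitted with the Hill equation.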

[2] = Cell Viability - LYMP2-002 (AID 977);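 also: series mostly up to about 92 µM; plate controls were DMSO only for no effect and 92 µM tetraoctylammonium bromide for full effect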
Outline: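 Human lymphoblastoid cells (2500/well) in complete medium were preincubated 5 hr at 37 C, then exposed to compounds for 24 hr at 37 C. Intracellular ATP was read by CellTiter-Glo luminescence; AC50 came from Hill-equation concentration-response fits.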

[3] = Cell Viability - LYMP2-006 (AID 978); also: series mostly up to about 92 µM; % is scaled to controls: 0 for no effect and ±100 for the full control effect; nearly all actives have a fitted effect of over 60% in size
Outline: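 Potency values are Hill-fit AC50s for decreases in intracellular ATP (CellTiter-Glo luminescence). LYMP2-006 lymphoblastoid cells, 2500 per well, were exposed to compound in complete culture medium for 24 hr at 37 C.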

[4] = Cell Viability - LYMP2-007 (AID 979);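 also: cells exposed to compound for 24 h before reading; 0% = DMSO only and the negative end = 92 µM tetraoctylammonium bromide; nearly all actives have a fitted effect of over 60% in size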
Outline: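 Measured via luciferase-based ATP quantitation: lymphoblastoid cells, 24 hr compound exposure at 37 C, AC50 from Hill fits.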

[5] = Cell Viability - LYMP2-008 (AID 980); also: % is scaled to controls: 0 for no effect and ±100 for the full control effect; nearly all actives have a fitted effect of over 60% in size
Outline: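 Measured: ATP-dependent luminescence, proportional to viable cell number, in human lymphoblastoid cells treated 24 hr with compound in complete culture medium. Values are AC50s from Hill-equation modelling of qHTS titrations.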

[6] = Cell Viability - LYMP2-012 (AID 982);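 also: cellular ATP by luciferase luminescence where a drop means cytotoxicity; cells exposed to compound for one day before reading; 0% = DMSO only and full loss = 92 µM tetraoctylammonium bromide; nearly all actives have a fitted effect of over 55% in size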
[7] = Cell Viability - LYMP2-014 (AID 983);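 also: series mostly up to about 92 µM; plate controls were DMSO only for no effect and 92 µM tetraoctylammonium bromide for full effect; nearly all actives have a fitted effect of over 50% in size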
Outline: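 Quantitative HTS in lymphoblastoid cells: 24 hr compound exposure, then CellTiter-Glo ATP luminescence. Positive control was tetraoctylammonium bromide, 6.4pM to 92 uM.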

[8] = Cell Viability - LYMP2-016 (AID 984); also: % is scaled to controls: 0 for no effect and ±100 for the full control effect; nearly all actives have a fitted effect of over 55% in size
Outline: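 Cytotoxicity was scored by luminescent ATP content (CellTiter-Glo) after 24 h compound exposure at 37 C of a human lymphoblastoid line at 2500 cells/well. Concentration-response data were fitted to the Hill equation for AC50.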

[9] = Cell Viability - LYMP2-018 (AID 985);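 also: plate controls were DMSO only for no effect and tetraoctylammonium bromide at 92 µM for full effect; nearly all actives have a fitted effect of over 50% in size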
Outline: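 In this qHTS viability assay, cells are treated for 24 hr and cellular ATP is quantified by luciferase-based luminescence, with tetraoctylammonium bromide as positive control.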

[10] = Cell Viability - LYMP2-020 (AID 986);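 also: series mostly up to about 92 µM; plate controls were DMSO only for no effect and tetraoctylammonium bromide at 92 µM for full effect; nearly all actives have a fitted effect of over 55% in size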
Outline: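 Cells at 2500 per well receive a 24 hr compound exposure at 37 C. Viability is measured as ATP-dependent luciferase luminescence, with AC50 modeled from qHTS concentration-response curves.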

[11] = Cell Viability - LYMP2-022 (AID 987);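 also: 0% = DMSO alone and full effect = tetraoctylammonium bromide at 92 µM; nearly all actives have a fitted effect of over 55% in size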
Outline: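 In this qHTS cytotoxicity screen, compound titrations were incubated 24 hr at 37 C with human lymphoblastoid cells in complete medium. Luciferase-based ATP luminescence provided the viability signal.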

[12] = Cell Viability - LYMP2-026 (AID 989); also: % is scaled to controls: 0 for no effect and ±100 for the full control effect; nearly all actives have a fitted effect of over 50% in size
Outline: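 Acute toxicity screen in complete culture medium, with 24 hr compound exposure at 37 C. Viability read as cellular ATP via luciferase reaction, with tetraoctylammonium bromide (6.4pM to 92 uM) as positive control.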

[13] = Cell Viability - LYMP1-002 - Assay at 24 hr (AID 993); also: % is scaled to controls: 0 for no effect and ±100 for the full control effect
Outline: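 Viability was judged from intracellular ATP using a luciferase read-out, following a 24-hour compound incubation at 37 C of lymphoblastoid cells seeded at 2500 per well. Concentration-response data were fitted to the Hill equation for AC50.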

[14] = Cell Viability - LYMP1-002 - Assay at 40 hr (AID 994);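 also: 0% = DMSO only and full inhibition = 92 µM tetraoctylammonium bromide; nearly all actives have a fitted effect of over 60% in size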
Outline: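 Concentration-dependent ATP loss after 40 hr treatment at 37 C defined toxicity; AC50 values were obtained by fitting the standard Hill equation.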

[15] = qHTS Assay for Identification of Small Molecule Inducers of Hypoxia Response (AID 2120; active = well fitted curve in the direction sought with a large enough effect in the signal ratio, with a control signal flat, not every such curve was filed as active; the % refers to the signal ratio; also: 0% is about no effect)
Outline: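 HRE-bla ME-180, 2500 cells/well, 0.5% dialyzed FBS medium; cpd titration, 17 h 37 degrees C; CCF4 2.5 h RT; Ex 405, Em 460/530 ratio -> %Activity, AC50.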

[16] = molecular target: Bile acid receptor (Homo sapiens) (UniProt Q96RI1); experiment: qHTS assay for small molecule antagonists of farnesoid X receptor signaling (AID 588526; calls by dose curve; also: % is scaled to controls: 0 for no effect and ±100 for the full control effect)
Chain of Bile acid receptor (Homo sapiens) (Q96RI1 whole entry, looked up): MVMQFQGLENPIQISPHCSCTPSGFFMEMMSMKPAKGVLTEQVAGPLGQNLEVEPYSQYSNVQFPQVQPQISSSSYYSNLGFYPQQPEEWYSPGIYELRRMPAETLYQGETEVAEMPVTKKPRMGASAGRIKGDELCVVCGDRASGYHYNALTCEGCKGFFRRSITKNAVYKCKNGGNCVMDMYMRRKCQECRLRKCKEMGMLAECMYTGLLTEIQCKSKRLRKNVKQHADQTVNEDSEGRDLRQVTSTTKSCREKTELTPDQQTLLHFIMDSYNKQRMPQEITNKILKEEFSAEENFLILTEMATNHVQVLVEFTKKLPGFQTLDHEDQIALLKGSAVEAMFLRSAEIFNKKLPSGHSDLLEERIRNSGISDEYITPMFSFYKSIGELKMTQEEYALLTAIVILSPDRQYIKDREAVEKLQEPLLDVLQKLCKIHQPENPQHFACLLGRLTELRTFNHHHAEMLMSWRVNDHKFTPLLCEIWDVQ
Outline: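 Beta-lactamase reporter antagonist mode: HEK293T FXR-UAS-bla cells, titrated compound, CDCA stimulation, 16 h 37 C, CCF4 dye 2 h RT. Data normalized to CDCA 50 uM and DMSO; Hill-fit IC50.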

[17] = molecular target: Bile acid receptor (Homo sapiens) (UniProt Q96RI1); experiment: qHTS assay for small molecule agonists of farnesoid X receptor signaling (AID 588527; calls by dose curve;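 also: series mostly up to about 77 µM; 0% = vehicle basal and 100% = reference agonist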); conditions: HEK293T FXR-UAS-bla, beta-lactamase ratio, 16 h; activation: stronger effect = higher value
Outline: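 Agonist-mode beta-lactamase reporter in GeneBLAzer FXR-UAS-bla HEK293T cells, titration up to 92 uM, 16 h exposure at 37 C, CCF4 fluorescence. Response scaled to DMSO (0%) and 100 uM chenodeoxycholic acid (100%), then Hill-fitted for EC50 and efficacy.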

[18] = molecular target: Peroxisome proliferator-activated receptor delta (Homo sapiens) (UniProt Q03181); experiment: qHTS assay for small molecule agonists of peroxisome proliferator-activated receptor delta signaling (AID 588534; calls by dose curve;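 also: 0% = DMSO basal wells and 100% = positive control agonist at 10 µM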)
Chain of Peroxisome proliferator-activated receptor delta (Homo sapiens) (Q03181 whole entry, looked up): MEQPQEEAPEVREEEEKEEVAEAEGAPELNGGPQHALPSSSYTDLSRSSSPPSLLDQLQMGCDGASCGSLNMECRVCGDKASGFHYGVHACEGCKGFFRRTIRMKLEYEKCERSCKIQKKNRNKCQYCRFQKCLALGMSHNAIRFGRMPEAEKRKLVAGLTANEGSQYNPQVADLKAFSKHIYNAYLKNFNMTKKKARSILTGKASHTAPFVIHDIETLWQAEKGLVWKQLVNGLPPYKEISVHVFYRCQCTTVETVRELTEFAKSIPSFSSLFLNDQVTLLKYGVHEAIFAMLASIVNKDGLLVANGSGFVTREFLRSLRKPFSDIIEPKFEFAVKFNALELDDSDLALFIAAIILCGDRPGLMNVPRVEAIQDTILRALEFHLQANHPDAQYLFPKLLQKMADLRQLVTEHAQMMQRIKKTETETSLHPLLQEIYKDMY
Outline: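 EC50 and efficacy values derive from Hill fits of a concentration series in a beta-lactamase reporter cell assay. Exposure is 18 hrs at 37 C, with CCF4 fluorescence as the readout.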

[19] = molecular target: Vitamin D3 receptor (Homo sapiens) (UniProt P11473); experiment: qHTS assay for small molecule antagonists of vitamin D receptor signaling (AID 588541; calls by dose curve;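 also: receptor activated by calcitriol during compound treatment; series mostly up to about 77 µM; % is scaled to controls: 0 for no effect and ±100 for the full control effect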)
Chain of Vitamin D3 receptor (Homo sapiens) (P11473 whole entry, looked up): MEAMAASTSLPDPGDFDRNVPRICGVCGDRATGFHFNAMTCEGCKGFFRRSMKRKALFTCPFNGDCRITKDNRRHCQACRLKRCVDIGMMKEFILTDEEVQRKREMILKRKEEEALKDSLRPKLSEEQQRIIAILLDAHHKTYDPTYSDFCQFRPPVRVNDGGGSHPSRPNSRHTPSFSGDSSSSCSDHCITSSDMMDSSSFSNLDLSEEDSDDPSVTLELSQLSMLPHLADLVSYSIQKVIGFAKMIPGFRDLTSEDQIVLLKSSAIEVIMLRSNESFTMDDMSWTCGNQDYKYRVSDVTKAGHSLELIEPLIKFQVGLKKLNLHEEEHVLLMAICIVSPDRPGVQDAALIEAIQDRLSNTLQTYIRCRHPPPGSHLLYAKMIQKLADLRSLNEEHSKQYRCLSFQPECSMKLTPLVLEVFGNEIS
Outline: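 Antagonist-mode beta-lactamase reporter assay: HEK293T VDR-UAS-bla cells were exposed to titrated compound alongside 1-alpha,25-dihydroxyvitamin D3 at 3 nM final for 16 h. Values were normalized to the 50 nM agonist control and DMSO basal, with IC50 and efficacy from Hill equation fits.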

[20] = qHTS assay for small molecule agonists of retinoid X receptor alpha signaling (AID 588544; calls by dose curve;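 as to activation: 0% = DMSO basal wells and 100% = reference agonist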); conditions: HEK293T RXRa-UAS-bla, beta-lactamase reporter, 18 h; 530 nm emission
[21] = molecular target: Retinoic acid receptor RXR-alpha (Homo sapiens) (UniProt P19793); experiment: as above
Chain of Retinoic acid receptor RXR-alpha (Homo sapiens) (P19793 whole entry, looked up): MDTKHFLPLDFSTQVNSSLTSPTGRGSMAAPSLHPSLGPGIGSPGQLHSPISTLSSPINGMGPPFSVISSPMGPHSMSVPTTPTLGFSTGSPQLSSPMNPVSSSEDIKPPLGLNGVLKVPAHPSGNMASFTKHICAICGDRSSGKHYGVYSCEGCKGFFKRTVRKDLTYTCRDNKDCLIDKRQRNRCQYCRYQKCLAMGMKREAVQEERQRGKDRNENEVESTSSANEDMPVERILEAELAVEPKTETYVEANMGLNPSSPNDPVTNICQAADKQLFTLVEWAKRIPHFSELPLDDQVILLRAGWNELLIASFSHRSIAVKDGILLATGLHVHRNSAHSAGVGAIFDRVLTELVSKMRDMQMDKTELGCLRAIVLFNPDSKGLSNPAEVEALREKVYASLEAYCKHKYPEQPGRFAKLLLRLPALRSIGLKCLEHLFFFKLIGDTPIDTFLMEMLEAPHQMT

[22] = qHTS assay for small molecule antagonists of retinoid X receptor alpha signaling (AID 588546); conditions: HEK293T RXRa-UAS-bla, beta-lactamase ratio, antagonist mode; measured here: W530 green channel, cytotoxicity proxy;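 also: cells stimulated with 9-cis-retinoic acid as agonist; % is scaled to controls: 0 for no effect and ±100 for the full control effect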
Outline: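 Beta-lactamase reporter inhibition, read as CCF4 fluorescence ratio (ex 405, em 460/530 nm) after 2 h at RT. HEK293T UAS-bla cells, 2500/well, were stimulated with 9-cis-RA at 500 or 100 nM final alongside test compound for 18 h at 37 C.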

O=Cc1ccccc1
10.9%: max response [20]
inactive: outcome [1] | outcome [2] | outcome [3] | outcome [4] | outcome [5] | outcome [6] | outcome [7] | outcome [8] | outcome [9] | outcome [10] | outcome [11] | outcome [12] | outcome [13] | Potency [14] | outcome [15] | Potency [16] | activation [17] -1.64% | Potency [18] | outcome [19] | outcome [21]
-3.83%: max response [22]
